In paper PMC7862700, “An all-to-all approach to the identification of sequence-specific readers for epigenetic DNA modifications on cytosine”:

Columns and labels:
Experiment in all cases: DAPPL (digital affinity profiling via proximity ligation, sequencing); 10 mM Tris-HCl pH 7.5, 50 mM NaCl, 1 mM DTT, 4% glycerol, room temperature, 30 min; GST-TFs on glutathione beads, 16-mer random dsDNA library, 0.1% formaldehyde crosslink after washing; high values mean tight binding
Details in all cases: protein: recombinant; tags: N-terminal GST; dsDNA, one strand shown
FEV = biological target: T1, FEV (Homo sapiens, UniProt Q99581 1-238)
T1 sequence: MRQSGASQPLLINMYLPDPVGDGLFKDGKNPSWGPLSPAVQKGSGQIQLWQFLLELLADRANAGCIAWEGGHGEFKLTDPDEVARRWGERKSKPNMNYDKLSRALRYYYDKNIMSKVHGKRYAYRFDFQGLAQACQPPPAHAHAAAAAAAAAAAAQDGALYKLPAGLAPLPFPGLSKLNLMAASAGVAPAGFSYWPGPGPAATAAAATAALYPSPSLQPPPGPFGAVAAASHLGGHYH
Summary of the method: (§1)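 GST fusions of human transcription factors were expressed in yeast and captured with glutathione beads. Once given DNA barcodes and pooled alongside a tag-only sample, they were incubated for 30 min at room temperature with 200 nmole of a random double-stranded 16-mer DNA library in Tris/NaCl/DTT/glycerol buffer, then washed, crosslinked (0.1% formaldehyde), proximity-ligated, PCR-amplified and sequenced on an Illumina NextSeq500. The binding signal of each hexamer is its read frequency for a factor divided by its frequency for the tag-only sample.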

ETV5 = ETV5 (Homo sapiens, UniProt P41161 1-510)
Summary of the method: as §1

SPIC = biological target: T2, SPIC (Homo sapiens, UniProt Q8N5J4 1-248)
T2 sequence: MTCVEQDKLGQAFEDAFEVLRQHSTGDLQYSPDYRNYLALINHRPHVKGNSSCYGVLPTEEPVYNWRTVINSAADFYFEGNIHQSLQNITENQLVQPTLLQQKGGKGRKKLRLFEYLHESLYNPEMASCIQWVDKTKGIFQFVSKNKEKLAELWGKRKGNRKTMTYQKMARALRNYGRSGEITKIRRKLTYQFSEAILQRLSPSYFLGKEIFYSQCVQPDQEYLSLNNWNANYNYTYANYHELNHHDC
Summary of the method: as §1

ELF4 = ELF4 (Homo sapiens, UniProt Q99607 1-663)
Summary of the method: as §1

ELK4 = biological target: T3, ELK4 (Homo sapiens, UniProt P28324-2 1-405)
T3 sequence: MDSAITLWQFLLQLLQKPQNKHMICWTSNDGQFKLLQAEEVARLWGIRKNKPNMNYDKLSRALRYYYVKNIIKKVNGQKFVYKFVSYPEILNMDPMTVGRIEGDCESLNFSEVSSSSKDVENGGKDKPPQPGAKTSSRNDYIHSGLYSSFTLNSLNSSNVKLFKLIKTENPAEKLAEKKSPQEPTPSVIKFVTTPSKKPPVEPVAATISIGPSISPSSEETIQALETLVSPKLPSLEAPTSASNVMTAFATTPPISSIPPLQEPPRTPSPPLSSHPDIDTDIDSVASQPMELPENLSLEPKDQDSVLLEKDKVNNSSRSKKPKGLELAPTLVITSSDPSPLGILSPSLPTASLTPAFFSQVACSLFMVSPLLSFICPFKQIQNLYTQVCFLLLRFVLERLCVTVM
Summary of the method: as §1

ETV2 = biological target: T4, ETV2 (Homo sapiens, UniProt O00321 1-342)
T4 sequence: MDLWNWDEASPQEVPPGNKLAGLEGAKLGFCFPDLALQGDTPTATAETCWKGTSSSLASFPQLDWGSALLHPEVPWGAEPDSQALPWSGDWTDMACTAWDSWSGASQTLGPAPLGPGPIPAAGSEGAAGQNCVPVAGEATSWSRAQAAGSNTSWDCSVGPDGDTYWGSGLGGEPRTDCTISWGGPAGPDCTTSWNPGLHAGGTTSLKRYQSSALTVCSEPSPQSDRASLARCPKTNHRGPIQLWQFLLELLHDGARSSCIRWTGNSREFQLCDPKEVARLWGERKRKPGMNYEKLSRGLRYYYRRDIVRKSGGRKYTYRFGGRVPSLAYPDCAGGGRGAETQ
Summary of the method: as §1

ELF3 = biological target: T5, ELF3 (Homo sapiens, UniProt P78545 1-371)
T5 sequence: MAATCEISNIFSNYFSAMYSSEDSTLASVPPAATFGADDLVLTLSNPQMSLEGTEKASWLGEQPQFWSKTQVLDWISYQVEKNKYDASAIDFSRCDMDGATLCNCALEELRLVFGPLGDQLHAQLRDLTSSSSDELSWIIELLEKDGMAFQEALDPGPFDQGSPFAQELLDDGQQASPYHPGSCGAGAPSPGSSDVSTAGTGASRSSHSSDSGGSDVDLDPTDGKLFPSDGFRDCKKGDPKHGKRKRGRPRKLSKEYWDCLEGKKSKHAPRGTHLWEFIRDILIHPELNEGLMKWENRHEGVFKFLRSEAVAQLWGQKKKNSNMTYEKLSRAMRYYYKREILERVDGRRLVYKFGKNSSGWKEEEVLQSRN
Summary of the method: as §1

ETV1 = ETV1 (Homo sapiens, UniProt P50549 1-477)
Summary of the method: as §1

ERF = biological target: T6, ERF (Homo sapiens, UniProt P50548 1-548)
T6 sequence: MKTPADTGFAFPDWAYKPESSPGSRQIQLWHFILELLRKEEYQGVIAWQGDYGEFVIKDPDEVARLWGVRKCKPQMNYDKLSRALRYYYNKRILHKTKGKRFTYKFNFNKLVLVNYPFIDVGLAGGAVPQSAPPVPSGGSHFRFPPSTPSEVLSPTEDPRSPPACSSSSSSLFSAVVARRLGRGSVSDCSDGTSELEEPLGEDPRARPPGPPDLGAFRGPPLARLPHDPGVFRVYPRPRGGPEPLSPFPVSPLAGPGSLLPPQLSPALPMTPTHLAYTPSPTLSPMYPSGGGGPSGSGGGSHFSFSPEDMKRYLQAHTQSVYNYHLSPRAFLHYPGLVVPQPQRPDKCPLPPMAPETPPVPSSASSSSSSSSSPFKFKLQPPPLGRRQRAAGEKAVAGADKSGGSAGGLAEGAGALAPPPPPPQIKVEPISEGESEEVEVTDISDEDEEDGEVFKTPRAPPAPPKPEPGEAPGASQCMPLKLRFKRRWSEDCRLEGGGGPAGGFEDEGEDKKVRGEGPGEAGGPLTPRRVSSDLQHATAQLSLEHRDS
Summary of the method: as §1

ETV3L = biological target: T7, ETV3L (Homo sapiens, UniProt Q6ZN32 1-361)
T7 sequence: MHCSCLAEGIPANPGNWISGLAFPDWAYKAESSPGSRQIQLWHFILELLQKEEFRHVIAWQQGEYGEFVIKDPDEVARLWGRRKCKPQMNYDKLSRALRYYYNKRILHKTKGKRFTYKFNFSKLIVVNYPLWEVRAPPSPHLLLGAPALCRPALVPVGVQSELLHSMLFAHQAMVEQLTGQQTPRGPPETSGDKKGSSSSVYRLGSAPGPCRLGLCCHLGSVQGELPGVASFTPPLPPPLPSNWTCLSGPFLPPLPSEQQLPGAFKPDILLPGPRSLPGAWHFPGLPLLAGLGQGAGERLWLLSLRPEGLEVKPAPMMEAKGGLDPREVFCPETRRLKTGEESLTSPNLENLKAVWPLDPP
Summary of the method: as §1

ETS2 = biological target: T8, ETS2 (Homo sapiens, UniProt P15036 1-469)
T8 sequence: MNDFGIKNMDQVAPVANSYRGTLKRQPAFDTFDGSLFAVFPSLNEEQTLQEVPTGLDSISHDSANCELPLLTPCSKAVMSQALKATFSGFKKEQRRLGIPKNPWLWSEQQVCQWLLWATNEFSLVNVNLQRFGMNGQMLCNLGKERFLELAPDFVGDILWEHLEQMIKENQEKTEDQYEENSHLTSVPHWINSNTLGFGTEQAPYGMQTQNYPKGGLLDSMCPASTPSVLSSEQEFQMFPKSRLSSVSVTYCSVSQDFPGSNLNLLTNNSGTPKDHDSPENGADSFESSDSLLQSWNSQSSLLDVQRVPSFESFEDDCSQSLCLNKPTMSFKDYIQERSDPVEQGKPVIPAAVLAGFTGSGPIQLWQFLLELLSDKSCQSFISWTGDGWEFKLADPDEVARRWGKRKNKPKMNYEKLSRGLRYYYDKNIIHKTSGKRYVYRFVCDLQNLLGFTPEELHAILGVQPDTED
Summary of the method: as §1

SPDEF = biological target: T9, SPDEF (Homo sapiens, UniProt O95238 1-335)
T9 sequence: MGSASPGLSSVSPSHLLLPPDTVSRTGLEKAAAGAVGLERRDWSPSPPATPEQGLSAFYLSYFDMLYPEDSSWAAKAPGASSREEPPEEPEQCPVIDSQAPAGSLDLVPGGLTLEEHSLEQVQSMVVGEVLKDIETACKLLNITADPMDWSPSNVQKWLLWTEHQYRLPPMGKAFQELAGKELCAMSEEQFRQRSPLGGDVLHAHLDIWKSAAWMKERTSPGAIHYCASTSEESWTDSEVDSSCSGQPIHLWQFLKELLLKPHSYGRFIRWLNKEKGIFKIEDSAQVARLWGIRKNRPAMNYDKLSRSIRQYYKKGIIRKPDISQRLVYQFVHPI
Summary of the method: as §1

ETV7 = biological target: T10, ETV7 (Homo sapiens, UniProt Q9Y603 1-341)
T10 sequence: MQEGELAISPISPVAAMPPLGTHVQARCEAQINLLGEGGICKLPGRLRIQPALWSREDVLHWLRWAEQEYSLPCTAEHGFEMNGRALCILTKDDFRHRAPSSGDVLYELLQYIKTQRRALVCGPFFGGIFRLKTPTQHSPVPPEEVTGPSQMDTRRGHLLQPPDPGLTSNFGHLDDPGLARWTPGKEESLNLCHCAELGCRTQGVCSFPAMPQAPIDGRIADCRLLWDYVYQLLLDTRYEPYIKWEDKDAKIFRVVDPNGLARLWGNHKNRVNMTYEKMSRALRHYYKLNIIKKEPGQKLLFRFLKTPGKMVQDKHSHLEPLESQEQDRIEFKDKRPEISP
Summary of the method: as §1

ELF5 = biological target: T11, ELF5 (Homo sapiens, UniProt Q9UKW6-2 1-255)
T11 sequence: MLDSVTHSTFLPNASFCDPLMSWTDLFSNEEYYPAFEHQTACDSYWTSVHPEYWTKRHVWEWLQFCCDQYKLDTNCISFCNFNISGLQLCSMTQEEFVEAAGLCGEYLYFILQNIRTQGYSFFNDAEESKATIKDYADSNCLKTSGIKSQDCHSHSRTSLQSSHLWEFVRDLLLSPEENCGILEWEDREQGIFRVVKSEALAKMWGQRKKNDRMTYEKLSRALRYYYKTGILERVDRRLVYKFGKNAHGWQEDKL
Summary of the method: as §1

ETV3 = biological target: T12, ETV3 (Homo sapiens, UniProt P41162-2 1-143)
T12 sequence: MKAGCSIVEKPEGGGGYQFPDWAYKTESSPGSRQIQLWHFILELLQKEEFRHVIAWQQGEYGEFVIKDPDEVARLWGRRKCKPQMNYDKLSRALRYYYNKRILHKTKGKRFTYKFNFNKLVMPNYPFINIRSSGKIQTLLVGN
Summary of the method: as §1

ETV6 = ETV6 (Homo sapiens, UniProt P41212 1-452)
Summary of the method: as §1

Sequence of ETV6 (P41212 whole entry): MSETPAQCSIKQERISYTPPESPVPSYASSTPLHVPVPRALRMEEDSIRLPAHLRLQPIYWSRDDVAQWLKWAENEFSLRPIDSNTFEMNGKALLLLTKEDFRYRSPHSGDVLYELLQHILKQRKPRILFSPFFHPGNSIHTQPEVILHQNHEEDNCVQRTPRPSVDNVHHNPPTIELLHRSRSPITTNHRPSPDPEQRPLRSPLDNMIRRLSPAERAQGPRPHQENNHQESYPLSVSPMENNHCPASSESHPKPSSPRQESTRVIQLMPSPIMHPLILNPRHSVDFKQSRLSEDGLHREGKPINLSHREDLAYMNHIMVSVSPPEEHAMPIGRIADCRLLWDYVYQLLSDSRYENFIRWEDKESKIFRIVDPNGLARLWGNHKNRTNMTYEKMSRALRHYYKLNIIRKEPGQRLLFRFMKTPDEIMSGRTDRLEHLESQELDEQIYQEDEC
Sequence of ETV5 (P41161 whole entry): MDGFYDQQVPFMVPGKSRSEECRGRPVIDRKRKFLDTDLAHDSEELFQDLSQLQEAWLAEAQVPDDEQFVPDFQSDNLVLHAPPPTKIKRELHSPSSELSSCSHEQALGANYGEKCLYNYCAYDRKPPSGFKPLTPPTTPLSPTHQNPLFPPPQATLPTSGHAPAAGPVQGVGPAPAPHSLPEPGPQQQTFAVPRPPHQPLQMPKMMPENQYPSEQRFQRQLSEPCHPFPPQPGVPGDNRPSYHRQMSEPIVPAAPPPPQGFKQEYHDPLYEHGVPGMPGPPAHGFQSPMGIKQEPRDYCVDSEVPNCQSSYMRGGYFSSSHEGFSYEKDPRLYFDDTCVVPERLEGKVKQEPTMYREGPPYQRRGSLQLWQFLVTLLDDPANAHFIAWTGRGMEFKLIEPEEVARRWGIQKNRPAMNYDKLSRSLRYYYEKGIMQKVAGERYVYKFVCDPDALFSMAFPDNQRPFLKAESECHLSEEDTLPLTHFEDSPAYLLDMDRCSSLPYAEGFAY
Sequence of ETV1 (P50549 whole entry): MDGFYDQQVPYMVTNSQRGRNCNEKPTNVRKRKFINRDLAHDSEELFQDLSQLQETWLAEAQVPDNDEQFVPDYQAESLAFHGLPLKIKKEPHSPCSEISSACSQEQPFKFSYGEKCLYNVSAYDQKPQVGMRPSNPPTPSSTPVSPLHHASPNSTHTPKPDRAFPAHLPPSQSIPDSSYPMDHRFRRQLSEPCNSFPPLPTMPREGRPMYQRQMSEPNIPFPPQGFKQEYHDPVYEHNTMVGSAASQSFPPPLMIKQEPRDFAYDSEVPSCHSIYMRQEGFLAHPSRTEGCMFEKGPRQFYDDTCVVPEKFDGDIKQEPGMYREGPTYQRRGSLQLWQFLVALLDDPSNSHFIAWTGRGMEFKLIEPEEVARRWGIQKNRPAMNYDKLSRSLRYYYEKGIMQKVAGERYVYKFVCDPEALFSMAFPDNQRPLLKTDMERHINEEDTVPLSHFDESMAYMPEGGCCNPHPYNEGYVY
Sequence of ELF4 (Q99607 whole entry): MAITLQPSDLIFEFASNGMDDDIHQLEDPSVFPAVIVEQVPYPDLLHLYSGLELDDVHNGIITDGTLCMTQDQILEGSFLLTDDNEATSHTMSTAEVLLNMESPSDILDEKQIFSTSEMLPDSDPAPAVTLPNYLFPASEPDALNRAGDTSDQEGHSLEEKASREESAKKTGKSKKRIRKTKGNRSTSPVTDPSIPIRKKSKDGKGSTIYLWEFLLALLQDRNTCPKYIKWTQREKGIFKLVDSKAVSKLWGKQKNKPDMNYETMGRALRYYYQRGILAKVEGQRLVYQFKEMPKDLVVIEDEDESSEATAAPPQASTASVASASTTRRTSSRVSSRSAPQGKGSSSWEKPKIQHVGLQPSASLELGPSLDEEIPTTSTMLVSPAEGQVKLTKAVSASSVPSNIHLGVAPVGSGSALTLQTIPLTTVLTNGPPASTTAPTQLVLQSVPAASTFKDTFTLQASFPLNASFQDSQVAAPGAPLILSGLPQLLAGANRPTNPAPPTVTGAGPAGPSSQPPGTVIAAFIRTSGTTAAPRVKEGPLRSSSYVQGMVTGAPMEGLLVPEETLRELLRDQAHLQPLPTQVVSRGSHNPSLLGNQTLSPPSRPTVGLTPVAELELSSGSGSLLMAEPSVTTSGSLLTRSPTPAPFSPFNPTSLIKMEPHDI

| Sequence | binding signal (FEV) | binding signal (ETV5) | binding signal (SPIC) | binding signal (ELF4) | binding signal (ELK4) | binding signal (ETV2) | binding signal (ELF3) | binding signal (ETV1) | binding signal (ERF) | binding signal (ETV3L) | binding signal (ETS2) | binding signal (SPDEF) | binding signal (ETV7) | binding signal (ELF5) | binding signal (ETV3) | binding signal (ETV6) |
| --- | --- | --- | --- | --- | --- | --- | --- | --- | --- | --- | --- | --- | --- | --- | --- | --- |
| AACACC | 1.15 fold enrichment (6-mer frequency, TF over GST control) | 1.04 fold enrichment (6-mer frequency, TF over GST control) | 1.02 fold enrichment (6-mer frequency, TF over GST control) | 1.14 fold enrichment (6-mer frequency, TF over GST control) | 1.13 fold enrichment (6-mer frequency, TF over GST control) | 1.15 fold enrichment (6-mer frequency, TF over GST control) | 1.09 fold enrichment (6-mer frequency, TF over GST control) | 1.13 fold enrichment (6-mer frequency, TF over GST control) | 1.15 fold enrichment (6-mer frequency, TF over GST control) | 1.15 fold enrichment (6-mer frequency, TF over GST control) | 1.13 fold enrichment (6-mer frequency, TF over GST control) | 1.15 fold enrichment (6-mer frequency, TF over GST control) | 1.13 fold enrichment (6-mer frequency, TF over GST control) | 1.09 fold enrichment (6-mer frequency, TF over GST control) | 1.13 fold enrichment (6-mer frequency, TF over GST control) | 1.06 fold enrichment (6-mer frequency, TF over GST control) |
| ACATTG | 1.12 fold enrichment (6-mer frequency, TF over GST control) | 1.09 fold enrichment (6-mer frequency, TF over GST control) | 1.18 fold enrichment (6-mer frequency, TF over GST control) | 1.12 fold enrichment (6-mer frequency, TF over GST control) | 1.19 fold enrichment (6-mer frequency, TF over GST control) | 1.09 fold enrichment (6-mer frequency, TF over GST control) | 1.25 fold enrichment (6-mer frequency, TF over GST control) | 1.19 fold enrichment (6-mer frequency, TF over GST control) | 1.26 fold enrichment (6-mer frequency, TF over GST control) | 1.18 fold enrichment (6-mer frequency, TF over GST control) | 1.17 fold enrichment (6-mer frequency, TF over GST control) | 1.12 fold enrichment (6-mer frequency, TF over GST control) | 1.2 fold enrichment (6-mer frequency, TF over GST control) | 1.07 fold enrichment (6-mer frequency, TF over GST control) | 1.1 fold enrichment (6-mer frequency, TF over GST control) | 1.21 fold enrichment (6-mer frequency, TF over GST control) |
| GTAGCA | 1.07 fold enrichment (6-mer frequency, TF over GST control) | 1.13 fold enrichment (6-mer frequency, TF over GST control) | 1.16 fold enrichment (6-mer frequency, TF over GST control) | 1.07 fold enrichment (6-mer frequency, TF over GST control) | 1.06 fold enrichment (6-mer frequency, TF over GST control) | 1.11 fold enrichment (6-mer frequency, TF over GST control) | 1.01 fold enrichment (6-mer frequency, TF over GST control) | 1.11 fold enrichment (6-mer frequency, TF over GST control) | 1.22 fold enrichment (6-mer frequency, TF over GST control) | 1.04 fold enrichment (6-mer frequency, TF over GST control) | 1.02 fold enrichment (6-mer frequency, TF over GST control) | 1.08 fold enrichment (6-mer frequency, TF over GST control) | 1.06 fold enrichment (6-mer frequency, TF over GST control) | 1.1 fold enrichment (6-mer frequency, TF over GST control) | 1.05 fold enrichment (6-mer frequency, TF over GST control) | 1.03 fold enrichment (6-mer frequency, TF over GST control) |
